Tau fibril FP: blocks human tau fibril formation measured by polarization. Potency, µM (series often up to 57.7 µM), usual class: inhibitors. AID 1468. P10636. 280,000 compounds, 0.39% hits. K18 P301L tau heparin fibrillization, Alexa594 FP, 6 h; note: nearly all actives have a fitted effect of over 55% in size
Target sequence (P10636 561-689 P618L limits assumed): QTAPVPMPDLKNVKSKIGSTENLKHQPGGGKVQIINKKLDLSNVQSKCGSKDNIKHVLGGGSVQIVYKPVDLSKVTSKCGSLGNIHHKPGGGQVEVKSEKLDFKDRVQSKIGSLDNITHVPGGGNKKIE
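Recombinant K18 P301L […], labeled with Alexa 594 at 0.24 uM over 15 uM unlabeled; heparin inducer 20 uM final; 37 C, 6 hr; FP endpoint.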
Coupling enz: inhibits coupling enzyme system, counter-screen for aldolase hits. 290,000 compounds, 0.67% hits. coupling enzyme system counterscreen, AmpLite Red fluorescence. AID 2472. activity change, negative = inhibition, % at 58.2 µM, hits read low; in the data active = activity change below about -30%
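Counterscreen of the coupled detection system alone, without aldolase: glyceraldehyde-3-phosphate coupling enzymes plus AmpLite Red readout. Compounds at 57.5 uM final, 10 min RT preincubation, 20 min RT reaction, fluorescence 525/598 nm.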
Tau ThT inhib: blocks human tau fibril formation measured by thioflavin T | 270,000 compounds, 2.1% hits | recombinant tau K18 P301L, heparin-induced fibrillization, ThT fluorescence | Potency, µM (series often up to 57.4 µM), hits mostly inhibitors | AID 1460 | P10636; note: nearly all actives have a fitted effect of over 55% in size
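In this qHTS, human K18 P301L tau is incubated with compound and heparin for 6 hr at 37 C, and Thioflavin T fluorescence then reports fibril load.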
USP1-UAF1 inh: USP1/UAF1 (human) deubiquitinase inhibition. O94782. recombinant USP1/UAF1, Ub-Rhodamine cleavage fluorescence. Potency, µM (series often up to 57.1 µM), hits mostly inhibitors. 390,000 compounds, 0.23% hits; note: nearly all actives have a fitted effect of over 60% in size
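1 nM enzyme complex + cpd, 15 min RT; start with Ub-Rho 150nM final; kinetic fluorescence ex 480/em 540, 6 reads q60 s. Buffer 50mM HEPES pH 7.8, 0.5mM EDTA, 0.1 mg/ml BSA, 1mM TCEP, 0.01% Tween-20.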
Tau fluor cs: counter-screen for tau fibril formation inhibitors; 280,000 compounds, 0.93% hits; tau K18 P301L Alexa594 fluorescence, heparin fibrillization; Potency, µM (titrated, usually from 57.7 µM); AID 1463; note: nearly all actives have a fitted effect of over 55% in size
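Human tau K18 P301L (15 uM unlabeled, 0.24 uM Alexa 594-labeled) in 100 mM sodium acetate pH 7 with 20 uM heparin, 6 hr at 37 C. ThT 30 uM added, 1 hr ambient; Alexa 594 FP and total fluorescence read at 555/632 nm.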
Each line names hits and unclear results; the compound was inactive in the other large screens; [ ] = another dose, or the depositor's remark. The list is not random: actives were taken first. Their share in the collection is about 2.3%. Unless noted, calls come from the whole dose curve; as a rule, active = well fitted curve in the direction sought with a large enough effect; inconclusive = small, poorly fitted or top-dose-only effect, or another doubt; inactive = no such curve, though single readings can be large; an effect the other way counts as inactive or inconclusive.

CC(=O)Nc1ccc(C2Sc3ccccc3NC3=C2C(=O)c2ccccc23)cc1 (centres undefined)	Tau fibril FP inconclusive, Tau ThT inhib inconclusive, Tau fluor cs 11µM[quencher] (no result: Coupling enz)
O=[N+]([O-])c1ccc2nc(-c3ccc(Cl)cc3)[nH]c2c1	Tau ThT inhib inconclusive, Tau fluor cs inconclusive
O=c1/c(=C\c2cccc(O)c2)sc2nc(-c3ccccc3)c(-c3ccccc3)n12	Tau fibril FP 25µM, Tau ThT inhib 11µM, Tau fluor cs inconclusive
O=[N+]([O-])c1ccc(N/N=C/c2c[nH]c3ccccc23)c(S(=O)(=O)Nc2ccc(Cl)cc2)c1	Tau ThT inhib 3.16µM, USP1-UAF1 inh inconclusive, Tau fluor cs 3.16µM[quencher]
COc1ccc(OC)c(NC(=O)CCn2cccn2)c1	none (no result: Coupling enz)
O=C(NCCCn1ccnc1)c1ccc(-c2cccc(Cl)c2Cl)o1	none (no result: Tau fibril FP, Coupling enz, Tau ThT inhib, Tau fluor cs)
COc1ccc(NC(=O)c2ccc3c(c2)N(C)CCS3)cc1	none (no result: Tau fibril FP, Tau ThT inhib, Tau fluor cs)
COc1cc(-c2nnc(SCCOc3ccc(Cl)cc3)o2)cc(OC)c1OC	USP1-UAF1 inh inconclusive (no result: Coupling enz)
COCCn1c(=O)c(-c2ccccc2)nc2cnc(OC)nc21	none (no result: Tau fibril FP, Tau ThT inhib, USP1-UAF1 inh, Tau fluor cs)
O=C(O)Cn1cc(/C=N/Nc2ccc([N+](=O)[O-])cn2)c2ccccc21	none (no result: Tau fibril FP, Tau ThT inhib, Tau fluor cs)
CCOc1ccc(NC(=O)Cn2cc(C(=O)c3ccccc3)c(=O)c3cc4c(cc32)OCO4)cc1	none (no result: Coupling enz)
O=C(O)CC/C(=C\c1ccc(N2CCOCC2)c([N+](=O)[O-])c1)c1nc2ccccc2s1	Tau ThT inhib 7.94µM
O=C(COc1ccc(F)cc1)Nc1nnc(S(=O)(=O)N2CCc3ccccc32)s1	Tau ThT inhib 2.8µM (no result: Coupling enz)
O=C(Nc1nc(-c2ccco2)c(-c2ccco2)s1)C1CC(=O)N(c2ccc3c(c2)OCCO3)C1 (centres undefined)	Tau fibril FP inconclusive, Tau ThT inhib 14µM, Tau fluor cs inconclusive
CCOC(=O)c1c(N)sc2c(OC)c(Br)ccc12	Tau ThT inhib inconclusive, Tau fluor cs 25µM[quencher]
Cc1ccc(C2CC(=O)N3CN(Cc4ccco4)CSC3=C2C#N)cc1 (centres undefined)	Tau fibril FP inconclusive, Tau ThT inhib 25µM
COc1ccc(NC(=O)N2CCCC3(CCNCC3)C2)cc1	none (no result: Tau fibril FP, Tau ThT inhib, USP1-UAF1 inh, Tau fluor cs)
COc1ccc(NC(=O)CSc2oc(-c3ccc(C)cc3)nc2S(=O)(=O)c2ccc(C)cc2)c(OC)c1	Tau fluor cs inconclusive (no result: Coupling enz)
CCc1ccc(NC(=O)C(C)n2nnc3sc(-c4ccccc4)cc3c2=O)cc1 (centres undefined)	Tau fibril FP inconclusive, Tau ThT inhib 28.2µM (no result: Coupling enz)
COc1ccc(OCC(O)CN(CCO)CC(O)Cn2ccc3ccccc32)cc1 (centres undefined)	none
O=C1C2=C(Nc3ccccc3SC2c2ccco2)c2ccccc21 (centres undefined)	Tau fibril FP inconclusive, Tau ThT inhib 13µM, Tau fluor cs 16µM[quencher]
O=C(C1=C(O)C(=O)N(c2ncccn2)C1c1ccc(Cl)c(Cl)c1)c1ccco1 (centres undefined)	Tau fibril FP inconclusive, Tau ThT inhib 17.8µM, Tau fluor cs inconclusive
Clc1ccc(C[n+]2csc3ccccc32)cc1	Tau fibril FP inconclusive, Tau ThT inhib 22µM
Cc1ccc(-c2nc3ccc([N+](=O)[O-])cc3[nH]2)cc1	Coupling enz -30.8, Tau ThT inhib inconclusive, Tau fluor cs inconclusive
CCOc1ccc(NC(=S)NN(C)C(=S)Nc2ccc(OCC)cc2)cc1	Tau ThT inhib inconclusive, Tau fluor cs 18µM[quencher]
Cc1ccc(C(=O)N/C(=C\c2ccc(-c3ccccc3[N+](=O)[O-])o2)C(=O)NCCN(C)C)cc1	Coupling enz -42, USP1-UAF1 inh inconclusive (no result: Tau fibril FP, Tau ThT inhib, Tau fluor cs)
Cc1noc(-c2ccc(N3CCCCC3C)c([N+](=O)[O-])c2)n1 (centres undefined)	none (no result: Coupling enz)
CN(C)c1ccc(N=Nc2ccccc2C(=O)OCC(=O)N(C)c2ccccc2)cc1	Tau fibril FP inconclusive, Tau ThT inhib 1.58µM
CC(=O)c1ccc(NC(=O)Nc2cccc(Cl)c2)cc1	Tau fibril FP 20µM, Tau ThT inhib inconclusive, Tau fluor cs 14µM[quencher]
CCOc1ncccc1C(=O)Nc1ccc(F)cc1	none
Fc1ccc(C[n+]2csc3ccccc32)cc1	Tau fibril FP inconclusive, Tau ThT inhib inconclusive
FC(F)(F)c1cccc(NC(=S)NNC(=S)Nc2cccc(C(F)(F)F)c2)c1	Tau fibril FP inconclusive, Tau ThT inhib 28µM, Tau fluor cs 10µM[quencher] (no result: USP1-UAF1 inh)
Cc1nn(-c2ccccc2)c2c1N(CC(=O)NCc1ccc(N(C)C)cc1)C(=O)CS2	Tau ThT inhib inconclusive, USP1-UAF1 inh inconclusive (no result: Coupling enz)
Cc1cc(C(=O)CSc2nnnn2C)c(C)n1-c1ccc2c(c1)OCCO2	Coupling enz -45
Cc1cccc(C)c1Nc1nn2c(=O)c3cc4c(cc3nc2s1)OCO4	none (no result: Coupling enz)
CCCCOc1ccc(S(=O)(=O)Nc2ccc(-c3ccc(N4CCC(C)CC4)nn3)cc2)cc1	Tau ThT inhib inconclusive, Tau fluor cs inconclusive (no result: Coupling enz)
Cc1ccc(CNC(=O)Cn2ccn(-c3ccc(F)c(F)c3)c(=O)c2=O)cc1	none (no result: Coupling enz)
CC1SC(c2ccc(F)cc2)N(CCc2ccccc2)C1=O (centres undefined)	none (no result: Tau fibril FP, Tau ThT inhib, Tau fluor cs)
Cc1cc(N2CCC(C(=O)N(CC(C)C)CC(C)C)CC2)n2nc(C)c(-c3ccc(Cl)cc3)c2n1	Tau ThT inhib inconclusive (no result: Coupling enz)
COC(=O)c1cc2c(-c3ccccc3)c(C)c3ccccn3c-2c1C(=O)OC	Tau ThT inhib 16µM, USP1-UAF1 inh inconclusive, Tau fluor cs inconclusive
c1ccc2c(c1)CCN(c1nc3cc4c(cc3s1)OCCO4)C2	Coupling enz -38
COc1ccc(/C=C2\COc3ccccc3C2=O)cc1OC	Tau ThT inhib inconclusive
O=C(CCCc1ccccc1)N1CCN(c2ccc([N+](=O)[O-])cc2)CC1	Tau ThT inhib 2.2µM
Oc1[nH]c2ccc(Br)cc2c1N=NC(=S)N1CCOCC1	Tau ThT inhib 10µM, Tau fluor cs inconclusive
O=C(Nc1ccc([N+](=O)[O-])cc1)Nc1ccc(OC(F)F)c(Cl)c1	Tau fibril FP 10µM, Tau ThT inhib inconclusive, Tau fluor cs inconclusive
CN(c1ccc(Cl)cc1)c1cc(=O)n(C)c2ccccc12	Tau fibril FP inconclusive, Tau ThT inhib inconclusive
Cc1ccc(C(=O)N2CCc3ccccc32)cc1C	none (no result: Tau fibril FP, Coupling enz, Tau ThT inhib, Tau fluor cs)
CCOc1cccc2sc(NN)nc12	Tau fibril FP inconclusive, Tau ThT inhib 20µM, Tau fluor cs 14.1µM[quencher]
COc1ccc(Nc2nc(N)c([N+](=O)[O-])c(N3CCOCC3)n2)cc1	Tau ThT inhib inconclusive, Tau fluor cs inconclusive
CC(C)(C)c1ccc(NC(=O)CSc2nnc(-c3n[nH]c4ccccc34)o2)cc1	Tau fibril FP 32µM, Tau fluor cs inconclusive
COc1ccc(-c2[nH]c3ccccc3c2SCCNC(=O)c2cc(OC)c(OC)c(OC)c2)cc1	Tau ThT inhib inconclusive, Tau fluor cs 7.08µM[quencher] (no result: Coupling enz)
COc1ccc(C(=O)C2CCCN(C(=O)CCc3ccccn3)C2)c(C)c1 (centres undefined)	none
Nc1ccccc1SC1CC(=O)N(c2ccc3c(c2)OCCO3)C1=O (centres undefined)	Tau fluor cs inconclusive (no result: Tau ThT inhib)
CN1C(=O)CS/C1=N\NC(=O)COc1cccc2cccnc12	Tau ThT inhib 10µM
CC(=O)N(Cc1ccc(F)cc1)C1=C(NCc2ccccc2)C(=O)c2ccccc2C1=O	Coupling enz -54.6, Tau ThT inhib 28.2µM, USP1-UAF1 inh inconclusive, Tau fluor cs inconclusive
